Measurements from PubChem BioAssay (NCI).
This is part of a sample that, as a whole, favours compounds with a hit. Of some 83,000 tested, about 20% had one in any assay.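 For each line, cells grew in 96-well plates with the test compound present at a single concentration for 48 hours.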 A number with no mark means an inactive call. Activity calls are given as the source filed them. The calls were made as follows: active = growth percent below 10; inactive = the rest.

Key:
Experiment in all cases: NCI-60 one-dose screen, 48 h (100 = growth as untreated, 0 = no growth, -100 = all killed)
RPMI-8226 leukemia = conditions: 10 µM
OVCAR-8 ovarian = conditions: 10 µM
OVCAR-5 ovarian = conditions: 10 µM
OVCAR-4 ovarian = conditions: 10 µM
SK-OV-3 ovarian = conditions: 10 µM
IGROV1 ovarian = conditions: 10 µM
OVCAR-3 ovarian = conditions: 10 µM
HS 578T breast = conditions: 10 µM
NCI/ADR-RES ovarian = conditions: 10 µM
T-47D breast = conditions: 10 µM
BT-549 breast = conditions: 10 µM
MDA-MB-435 melanoma = conditions: 10 µM
SW-620 colon = conditions: 10 µM
MCF7 breast = conditions: 10 µM unless noted
HCT-116 colon = conditions: 10 µM
HCC-2998 colon = conditions: 10 µM
KM12 colon = conditions: 10 µM
SR leukemia = conditions: 10 µM

Compound	growth (RPMI-8226 leukemia)	growth (OVCAR-8 ovarian)	growth (OVCAR-5 ovarian)	growth (OVCAR-4 ovarian)	growth (SK-OV-3 ovarian)	growth (IGROV1 ovarian)	growth (OVCAR-3 ovarian)	growth (HS 578T breast)	growth (NCI/ADR-RES ovarian)	growth (T-47D breast)	growth (BT-549 breast)	growth (MDA-MB-435 melanoma)	growth (SW-620 colon)	growth (MCF7 breast)	growth (HCT-116 colon)	growth (HCC-2998 colon)	growth (KM12 colon)	growth (SR leukemia)
CC(CN1CCCCC1)NC(=O)c1scnc1-c1ccccc1 (configuration not stated)	101%	100%	118%	108%	103%	105%	112%	195%	99.4%	98.7%	101%	101%	106%	103%	93.8%	96.8%	106%	–
CCCC(=O)c1cc(C)ccc1OC	110%	111%	101%	106%	109%	94.1%	112%	118%	112%	105%	107%	116%	114%	103%	107%	111%	110%	–
COc1ccc(C(C)C=O)cc1 (configuration not stated)	–	109%	117%	110%	–	116%	–	–	104%	97.9%	–	113%	–	95.9%	101%	109%	107%	102%
CCOC(=O)Nc1cc2c(c(N)n1)N=C(c1ccccc1)CO2	29.3%	14.5%	57.4%	49.4%	22.8%	25.2%	-28.2% (active)	50.1%	13.4%	72.3%	49.7%	4.31% (active)	26.2%	20.4%	6.32% (active)	23.5%	–	–
C/C(=C\c1ccc([N+](=O)[O-])cc1)C(=O)O	95.8%	99.2%	104%	99.2%	104%	110%	110%	101%	109%	98.8%	94.2%	102%	102%	95.7%	97.3%	101%	103%	–
COC(=O)c1ccccc1Br	104%	105%	82.2%	103%	107%	108%	106%	113%	100%	109%	109%	98.5%	109%	106%	92%	106%	94.7%	–
O=C(/C=C\c1ccc(O)cc1)c1ccccc1	–	98.6%	88.4%	–	108%	87.3%	96%	110%	101%	84.6%	37.4%	95%	101%	80.8%	78.2%	112%	–	76.6%
C=C[Si](OC(C)=O)(OC(C)=O)OC(C)=O	95.9%	109%	115%	110%	96.7%	97.2%	108%	107%	104%	93.6%	95.9%	99.6%	101%	92.9%	100%	103%	104%	–
O=C(Cc1ccc(OCc2ccccc2)cc1)NCc1ccc2c(c1)OCO2	67.7%	91.1%	110%	107%	82.4%	60.4%	58.9%	69.8%	47.8%	86.2%	56.1%	-42.4% (active)	28.1%	44.5%	40.4%	77.2%	33.1%	–
O=C(Nc1ccccc1C(=O)NCC1CC1)c1cccs1	97.4%	99.4%	99.9%	98.7%	110%	118%	117%	114%	101%	106%	99.9%	105%	109%	106%	93.7%	103%	107%	–
